Measured values published in PubChem BioAssay AID504332 (National Center for Advancing Translational Sciences (NCATS), 2011).
Among all 350,000 compounds or so, about 31,000 (8.9%) were called active. A call without a number means that no potency is given here. Inconclusive results (about 15%) are left out. The sample as a whole holds a higher share of actives than the screen did. Values without a mark were called inactive. Calls come from the whole dose curve; as a rule, active = well fitted inhibition curve with a large enough effect; inconclusive = small, poorly fitted or top-dose-only effect; inactive = no such curve, though single readings can be large or run the other way.

What follows are compounds tested against Histone-lysine N-methyltransferase EHMT2 (Homo sapiens) (UniProt Q96KQ7) (assay: qHTS Assay for Inhibitors of Histone Lysine Methyltransferase G9a). Details: G9a H3K9 monomethylation, AlphaScreen, 2 h; series mostly up to 59 µM.
Chain of Histone-lysine N-methyltransferase EHMT2 (Homo sapiens) (Q96KQ7 913-1193 limits assumed): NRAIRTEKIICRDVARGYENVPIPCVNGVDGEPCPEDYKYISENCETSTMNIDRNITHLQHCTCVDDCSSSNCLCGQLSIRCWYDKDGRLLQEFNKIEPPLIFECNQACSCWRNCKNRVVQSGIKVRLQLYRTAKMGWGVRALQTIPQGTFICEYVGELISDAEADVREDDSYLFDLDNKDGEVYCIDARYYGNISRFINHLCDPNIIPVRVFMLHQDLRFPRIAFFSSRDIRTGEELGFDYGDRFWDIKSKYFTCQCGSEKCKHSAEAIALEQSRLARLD
In short: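 Enzyme 20 nM + cpd, 15 min RT; add b-H3K9 pep 500 nM / SAM 20 uM; 2 h RT; anti-H3K9me1 Ab 0.5 ug/mL + SA donor / anti-rabbit acceptor beads 20 ug/mL each, 10 min; AlphaScreen read.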
Note: nearly all actives have a fitted effect of over 75% in size.
Potency is the fitted concentration of half-maximal effect.

| Compound | Potency | activity, negative = inhibition |
| --- | --- | --- |
| Cc1cccc(-n2cc(CN3CCN(C(=O)c4ncn[nH]4)CC3)c(-c3cccc(F)c3)n2)c1 | inactive |  |
| CCc1ccc(OCC(=O)N(Cc2ccccc2)C2CCS(=O)(=O)C2)cc1 (stereo not given) | inactive |  |
| COc1cc(Cl)c(S(=O)(=O)n2cnc(C)c2)cc1Cl | inactive |  |
| O=S(=O)(c1ccc(Br)cc1)c1nnn2c1nc(NC1CCCCCC1)c1sccc12 | inactive |  |
| O=C(NCc1ccccn1)c1c(O)c2c([nH]c1=O)CCCC2 | inactive |  |
| Cc1ccc(S(=O)(=O)c2ccc(Oc3ccccc3)cc2)cc1 | inactive |  |
| CCOC(=O)C1CCCN(C(=O)Cn2ncc3c(C)n(Cc4ccc(F)cc4)c(C)c3c2=O)C1 (stereo not given) | inactive |  |
| CCC(=O)c1ccc(OCC(=O)OCC(=O)NC2CCCCCC2)cc1 | inactive |  |
| CC(NCC(=O)Nc1cc(Cl)cc(Cl)c1)c1ccccc1 (stereo not given) | inactive |  |
| CCCc1ccc(OCC(=O)NNC(=S)NC(=O)c2ccco2)cc1 | 2.24 µM (active) |  |
| CCOc1ncccc1C(=O)OCC(=O)N1c2ccccc2CC1C (stereo not given) | inactive |  |
| Cc1ncc(CO)c(/C=N/NC(=O)c2cccc(S(=O)(=O)N3CCCC3)c2)c1O | inactive |  |
| O=C(CNC(=O)c1ccc(Br)o1)NCC1CCCO1 (stereo not given) | inactive |  |
| CSc1ccccc1NC(=O)COC(=O)CCCOc1ccc(C)cc1 |  | 61.2% [at 102 µM] |
| Cc1cccc(Oc2c([N+](=O)[O-])c(=O)n(C)c3ccccc23)c1 | 44.7 µM (active) |  |
| CCN(CC)c1ccc(NC(=O)CCc2nnc3ccc(N4CCCCC4)nn23)c(C)c1 | 44.7 µM (active) |  |
| Cc1ccn2c(Nc3ccc4c(c3)OCCO4)c(-c3ccc(C)s3)nc2c1 | inactive |  |
| CCOC(=O)C(C)n1cnc2c(nnn2-c2ccc(F)cc2)c1=O (stereo not given) | inactive |  |
| Cc1ccc(-c2nnc(Nc3ccc(OCC(N)=O)cc3)c3ccccc23)cc1S(=O)(=O)NCC1CCCO1 (stereo not given) | inactive |  |
| O=C(NCCCO)c1nn(-c2ccc(Cl)cc2)nc1CO | inactive |  |
| Cc1cnc(NC(=O)c2ccc(Cl)nc2)s1 | inactive |  |
| COCCN(Cc1ccccc1)C(=O)Cc1ccc(S(=O)(=O)N2CCOCC2)s1 |  | -3.78% [at 12.7 µM] |
| COc1ccc(N2CCN(C(=O)CSCc3nc(-c4ccccc4Cl)oc3C)CC2)cc1 | inactive |  |
| CC1CCCN(S(=O)(=O)c2ccc3[nH]c(=O)cc(C(=O)NCCc4ccc(Cl)cc4)c3c2)C1 (stereo not given) | inactive |  |

| Compound | Potency | activity, negative = inhibition |
| --- | --- | --- |
| COc1ccc(C(=O)NCc2nnc(SCCOc3ccccc3)n2C)cc1 |  | 13.9% [at 12.7 µM] |
| O=C1NC(c2cccc(Cl)c2)Nc2ccccc21 (stereo not given) | inactive |  |
| CCn1cc2nc(SCc3ccccc3Cl)n(CCc3ccccc3)c(=O)c2n1 | inactive |  |
| COc1ccccc1-c1sc2ccccc2c1-c1ccc(C(C)=O)cc1 | inactive |  |
| CCOC(=O)c1sc2nc(CSCC(=O)OCc3ccc(C(=O)OC)o3)[nH]c(=O)c2c1C | inactive |  |
| CCOc1ccc(CC(=O)NC2CCN(Cc3ccccc3)CC2)cc1 |  | -4.74% [at 102 µM] |
| CCC(=O)N1CCc2cc(S(=O)(=O)NC(Cc3ccccc3)C(=O)NCc3ccccc3)ccc21 (stereo not given) | inactive |  |
| NC(=O)Cc1ccc2c(c1)[nH]c1ccccc12 |  | 15.3% [at 102 µM] |
| COc1cc(Cl)c(NC(=O)C(NS(=O)(=O)c2cccs2)C(C)C)c(OC)c1 (stereo not given) | inactive |  |
| O=C(NNS(=O)(=O)c1ccc(F)cc1)c1cnccn1 | 10 µM (active) |  |
| CCc1ccc2nc(N(CCCN(C)C)C(=O)c3ccc4c(c3)OCCO4)sc2c1 | inactive |  |
| CCCn1c2ccccc2c2cnn(CC(=O)N(CC)c3cc(C)ccc3C)c(=O)c21 | inactive |  |
| O=C(Nc1cccc(Cl)c1)OCc1ccccn1 |  | -10.1% [at 102 µM] |
| CCc1nnc(NS(=O)(=O)c2ccc(NC(=S)NC(=O)c3cccs3)cc2)s1 |  | -49.2% [at 102 µM] |
| Cc1ccc(N(CC(=O)NCC(C)c2ccccc2)S(=O)(=O)N(C)C)cc1 (stereo not given) | inactive |  |
| CC(C)Sc1nnc([C@H](Cc2ccccc2)NC(=O)OC(C)(C)C)o1 | 35.5 µM (active) |  |
| O=C(NCCOCc1ccc(Cl)cc1)c1ncn[nH]1 | inactive |  |
| N/C(=N\OS(=O)(=O)c1cccc([N+](=O)[O-])c1)c1ccncc1 | 10 µM (active) |  |
| COC(=O)c1cc(NC2c3ccccc3C(=O)N2c2ccc(Cl)cn2)cc(C(=O)OC)c1 (stereo not given) | inactive |  |
| O=S(=O)(NC1CC1)c1ccc(Cl)cc1 |  | 12.4% [at 102 µM] |
| COc1ccc(CCNC(=O)c2ccc(CSCc3ccc(C)cc3)o2)cc1OC | inactive |  |
| COc1ccc(-c2nnc3ccc(SCc4ccccc4)nn23)cc1 | 70.8 µM (active) |  |
| CCOc1ccccc1C(=O)NCc1ccc2c(c1)CCN2C(=O)c1ccc(F)cc1 | inactive |  |
| COc1ccc(OC)c(-c2noc(N3CCN(c4cc(Cl)ccc4C)CC3)n2)c1 | inactive |  |

| Compound | Potency | activity, negative = inhibition |
| --- | --- | --- |
| Cc1cccc(OCCSc2nc3ccccc3n2CC(=O)N2CCCCC2)c1C | 12.6 µM (active) |  |
| CC(C)(C)OC(=O)N1CCC(c2c(C(=O)Nc3ccc4c(c3)OCO4)cnn2-c2ccccc2)CC1 | inactive |  |
| C(=C\c1ccccc1)/CSc1nnc(-c2cccnc2)n1Cc1ccco1 | 50.1 µM (active) |  |
| CCn1c(COc2ccc(OC)cc2)nnc1SCC(=O)Nc1cc(OC)ccc1OC |  | 7.11% [at 12.7 µM] |
| CC1CCN(c2ccc(-c3ccc(NC(=O)c4ccco4)cc3)nn2)CC1 | inactive |  |
| Cc1cccc(C)c1NC(=O)CNC(=O)c1ccc2c(c1)OCCO2 | inactive |  |
| COc1ccccc1CC(=O)NCCc1c[nH]c2ccccc12 | inactive |  |
| O=C(Nc1ccc2ccccc2c1)/C(=C\c1ccc2c(c1)OCO2)NC(=O)c1ccco1 | inactive |  |
| CNc1ccc([N+](=O)[O-])cc1C(=O)O | inactive |  |
| Cc1cc(NC(=O)C2CCC(CNS(=O)(=O)c3ccc(Br)s3)CC2)ccc1Br (stereo not given) | inactive |  |
| O=C(CNC(=O)C1COc2ccccc2O1)N/N=C/c1cc(Br)c(O)c(Br)c1 (stereo not given) | 89.1 µM (active) |  |
| Cc1ccnc(NS(=O)(=O)c2ccc(NC(=O)c3ccc(S(=O)(=O)N(C)C)cc3)cc2)n1 | inactive |  |
| CCc1nc(C)ccc1OCC(=O)N(CC)CC | 28.2 µM (active) |  |
| CC(=O)N/N=C/c1cc2c(cc1[N+](=O)[O-])OCO2 | inactive |  |
| S=C(Cc1ccc(Cl)cc1)N1CCOCC1 | 14.1 µM (active) |  |
| C=Cc1ccc(Cn2c(C(=O)OC)cc3sc(C)cc32)cc1 | inactive |  |
| COc1cc(-c2n[nH]c(=S)n2Cc2ccccc2)cc(OC)c1OC | 3.55 µM (active) |  |
| CCOC(=O)c1sc(NC(=O)/C=C/c2ccc(C(C)C)cc2)c(C(=O)OCC)c1C | inactive |  |
| O=C(C1CCN(Cc2ccc(Cl)cc2)CC1)N1CCN(Cc2ccc3c(c2)OCO3)CC1 | 8.91 µM (active) |  |
| CSc1nc(-c2ccc(F)cc2)nc2c1Cc1c(CO)cnc(C)c1O2 | inactive |  |
| COc1ccc(C(=O)Nc2ccc(-n3nncc3-c3ccccc3)cc2)cc1OC | inactive |  |
| Cc1nnc(SCC(=O)NNC(=O)c2ccc(Cl)cc2)n1CC1CCCO1 (stereo not given) | 35.5 µM (active) |  |
| O=[N+]([O-])c1cccc(/C([O-])=C(/C(=S)Nc2ccccc2F)[n+]2ccccc2)c1 | 28.2 µM (active) |  |
| CCCCOC(=O)c1ccc(N2C(=O)CC(N3CCN(C/C=C/c4ccccc4)CC3)C2=O)cc1 (stereo not given) | inactive |  |

| Compound | Potency | activity, negative = inhibition |
| --- | --- | --- |
| CC(=O)Nc1cccc(/C(C)=N/NC(=O)c2ccccc2Cl)c1 | inactive |  |
| CCn1nc(NC(=O)c2ccco2)c2cc3ccc(C)cc3nc21 | 50.1 µM (active) |  |
| Cc1cccc(CSc2nc3ccncc3n2CC(=O)N(C)C2CCCCC2)c1 | inactive |  |
| O=c1c2ccccc2ncn1/N=C/c1ccccc1 | inactive |  |
| COc1cccc(-c2ccc3c(c2)S(=O)(=O)c2cccc(C(=O)O)c2C3=O)c1OC |  | -17.9% [at 0.501 µM] |
| Cc1ccc(NC(=S)NCc2ccccc2Cl)c(C)c1 | inactive |  |
| Cc1nn(C(C)C(=O)Nc2ccc(C(C)C)cc2)c(=O)c2c1sc1ccccc12 (stereo not given) | inactive |  |
| COc1ccc(SCc2cc(=O)c3ccc(C)c(C)c3[nH]2)cc1 | inactive |  |
| COc1ccc(C2(C#N)CCC(C(=O)O)CC2)cc1OC1CCCC1 (stereo not given) |  | -32.8% [at 12.7 µM] |
| COc1ccccc1N1CCN(S(=O)(=O)c2ccc(Cl)cc2)CC1 | inactive |  |
| Cc1nn(C)c2c1c(C(F)(F)F)cc(=O)n2C(C)C(=O)NCc1ccc(Cl)cc1 (stereo not given) | inactive |  |
| O=C(Nc1ncccc1O)c1ccc(S(=O)(=O)N2CCCCCC2)cc1 |  | 5.43% [at 102 µM] |
| O=C(CSc1nnc(-c2ccncc2)n1-c1ccccc1)Nc1ccc(Cl)c(Cl)c1 | inactive |  |
| CCOc1ccccc1C(=O)NCc1ccco1 | 44.7 µM (active) |  |
| CCOc1ccc(CC(=O)NCCc2csc3nc(-c4ccccc4F)nn23)cc1 | inactive |  |
| COCCN(C(=O)COC(=O)Cc1cccc(OC)c1)c1c(N)n(Cc2ccccc2)c(=O)[nH]c1=O |  | -40.6% [at 102 µM] |
| CCOCc1c(C(=O)N2CCN(Cc3ccc(Br)s3)CC2)oc2ccccc12 |  | 16.1% [at 2.33 µM] |
| COc1ccc(C(=O)CSc2c(C(C)C)cnc3c2c(=O)n(C)c(=O)n3C)cc1 | inactive |  |
| CCc1ccc(-c2cc3c(=O)n(CC(=O)NCCCN4CCN(Cc5ccccc5)CC4)nc(C)n3n2)cc1 | inactive |  |
| COc1ccc(CCNCc2c(C(=O)O)c(C)n(Cc3cccc(C)c3)c2C)cc1OC | inactive |  |
| Cc1cccc(-n2cnc(C(=O)Nc3cccnc3)c2)n1 | inactive |  |
| COc1ccc(NC(=O)c2sc(N)nc2-c2ccccc2)cc1 |  | -2.46% [at 102 µM] |
| CCOc1ccc(CNC(=O)c2cc(=O)[nH]c3ccc(S(=O)(=O)N4CCCCC4)cc23)cc1 | inactive |  |
